A selection: hits, their analogues and other compounds. The true share with any hit is near 2.7%.
ALOX12 inh: ALOX12 (human) lipoxygenase inhibition; purified 12hLO, xylenol orange hydroperoxide absorbance; Potency, µM (doses to about 108 µM), inactives show at the top dose activity change, negative = inhibition, actives largely listed as inhibitors; 1.1% of 580,000 active; AID 1671190; further: on the % scale 0 is the no-effect control and ±100 the full control effect
Target sequence (P18054 whole entry, looked up): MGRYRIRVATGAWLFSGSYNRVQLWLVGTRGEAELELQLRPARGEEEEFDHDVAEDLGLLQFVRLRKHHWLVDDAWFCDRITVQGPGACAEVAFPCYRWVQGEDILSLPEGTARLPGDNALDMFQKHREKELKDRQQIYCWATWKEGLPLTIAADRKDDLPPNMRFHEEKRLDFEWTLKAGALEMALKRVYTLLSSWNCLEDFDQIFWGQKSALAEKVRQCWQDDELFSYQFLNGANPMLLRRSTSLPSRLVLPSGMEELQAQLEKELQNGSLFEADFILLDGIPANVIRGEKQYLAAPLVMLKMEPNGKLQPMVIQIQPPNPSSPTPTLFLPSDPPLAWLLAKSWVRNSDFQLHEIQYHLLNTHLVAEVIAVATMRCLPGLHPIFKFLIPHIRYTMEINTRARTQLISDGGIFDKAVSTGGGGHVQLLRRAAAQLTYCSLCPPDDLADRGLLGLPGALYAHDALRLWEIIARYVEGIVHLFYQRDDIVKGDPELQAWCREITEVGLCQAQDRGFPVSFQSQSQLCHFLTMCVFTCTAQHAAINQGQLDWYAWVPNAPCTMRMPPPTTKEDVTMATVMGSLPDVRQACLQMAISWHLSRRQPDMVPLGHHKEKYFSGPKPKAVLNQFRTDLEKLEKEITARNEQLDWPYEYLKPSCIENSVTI
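Hydroperoxide product was detected by ferrous iron/xylenol orange as the 573 to 405 nm absorbance ratio. Arachidonic acid at 40 uM (final) was turned over for 30 min at room temperature by 150 nM human 12hLO, pH 7.0 Hepes buffer, after 15 min compound preincubation.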
HepG2 tox: counter-screen for TGF-b inhibitors: cytotoxicity in HepG2 cells | HepG2 CAGA-GFP viability, ATP luminescence, 18 h | Potency, µM (top dose mostly 46.1 µM), without a hit: at the top dose activity change, negative = cytotoxicity, most hits filed as cytotoxic | 0.76% of 410,000 active
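HepG2 CAGA-GFP cells (1000/well, DMEM with 1% FBS) received compound, then TGF-beta at 500 pg/mL final, and were incubated 18 hours at 37 degrees C. Viability was read by CellTiter-Glo luminescence. Media-only wells were set as complete cell-killing and DMSO as no toxicity.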
TGFb inhibitor: blocks TGF-b signaling. HepG2 CAGA-GFP TGF-b/SMAD3 reporter, GFP fluorescence, 18 h; TGF-beta stimulated, 500 pg/mL final. Potency, µM (doses to about 46.1 µM), inactives show top-dose activity, negative = inhibition, hits mostly inhibitors. 1.2% of 410,000 active. AID 588855; further: on the % scale 0 is the no-effect control and ±100 the full control effect; nearly all actives have a fitted effect of over 65% in size
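GFP signal (ex488/em500-530) from TGF-beta-stimulated HEPG2 CAGA-GFP cells, 500 pg/mL final, 18 h at 37 degrees C in DMEM plus 1% FBS, normalized to unstimulated and DMSO-stimulated controls.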
ATXN2 expr inh: ATXN2 expression inhibition | HEK-293 ATXN2-luciferase reporter, luminescence, 24 h | Potency, µM (top dose mostly 57 µM), without a hit: top-dose activity change, negative = inhibition, usual class: inhibitors | 0.72% of 360,000 active; further: on the % scale 0 is the no-effect control and ±100 the full control effect; nearly all actives have a fitted effect of over 55% in size
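qHTS (up to 57 uM final) was run with 24 h compound exposure of reporter cells at 37 °C. Each well was multiplexed: SteadyGlo luminescence measured ATXN2-luciferase expression after a fluorogenic Gly-Phe-AFC viability readout (25 uM final).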
S2 tox: cell viability loss in ATXN counter-screen; S2 cells (HEK-293 line with an ATXN2-luciferase reporter) viability, CellTiter-Fluor protease fluorescence, 24 h; Potency, µM (series often up to 56.7 µM), hits mostly cytotoxic; 0.49% of 400,000 active; AID 651635; further: nearly all actives have a fitted effect of over 40% in size
An asterisk follows results filed as active; [ ] = remark or other dose. The call rests on the fitted dose curve; in most records, active means well fitted curve in the direction sought with a large enough effect; inconclusive means small, poorly fitted or top-dose-only effect, or another doubt; inactive means no such curve, though single readings can be large; an effect the other way counts as inactive or inconclusive. Potency means the concentration at half of the fitted maximal effect.

`CC#CC[N+](C)(C)CCCCCCCCCCCC` gave ALOX12 inh -1%, HepG2 tox -46%, TGFb inhibitor inconclusive, ATXN2 expr inh 25µM* and S2 tox inconclusive.
Screening CCCCCCCCCCOC(=O)Cn1c(COc2ccc(Cl)cc2)[n+](C)c2ccccc21 returned ALOX12 inh inconclusive, HepG2 tox 13µM* and TGFb inhibitor 13µM*.
`Cc1ccc(C(=O)OCC(=O)c2ccco2)s1` gave ALOX12 inh 32µM*.
`O=c1c2ccccc2sn1-c1ccccc1` gave ALOX12 inh 0.56µM*, HepG2 tox -60%, TGFb inhibitor 16µM* and ATXN2 expr inh inconclusive.
For C[C@@H]1CC=C[C@H]2[C@H]1C(=O)N(Cc1ccccc1)[C@H]2c1ccc(C(F)(F)F)cc1 the results were ALOX12 inh 0%, HepG2 tox -22%, TGFb inhibitor 22µM*, ATXN2 expr inh -17% and S2 tox inactive.
`Cc1cccc2c(=O)c(-c3ccccc3)c(N)oc12` gave ALOX12 inh 22%.
COc1ccc(NC(=O)c2cccnc2NCCc2ccccc2)cc1 was read as ALOX12 inh 45µM*, HepG2 tox -31%, TGFb inhibitor 0%, ATXN2 expr inh 13% and S2 tox inactive.
COc1ccccc1OCC(O)Cn1c(=N)n(Cc2ccccc2)c2ccccc21 (configuration not stated) was read as ALOX12 inh -19%, HepG2 tox -68%, TGFb inhibitor -15%, ATXN2 expr inh inconclusive and S2 tox inconclusive.
For COc1ccccc1-c1cncnc1Nc1ccccc1 the results were ALOX12 inh 40µM*.
CCN(CC)CCNC(=O)c1ccc2c(c1)sc1nc(-c3ccc(F)cc3)cn12 was read as ALOX12 inh inconclusive, HepG2 tox 16µM* and TGFb inhibitor 11µM*.
COC(=O)/C=C/c1cc(OC)c(OC)c(S(=O)(=O)Oc2ccc3c(c2)CCC3)c1 was read as ALOX12 inh -24%.
`N#CC(C(=O)NCc1ccccc1)c1nc2ccccc2nc1N1CCN(CCc2ccccc2)CC1` (configuration not stated) gave ALOX12 inh -6%.
Screening COc1ccc(-c2csc(Nc3ncccc3C)n2)cc1OC returned ALOX12 inh inconclusive, HepG2 tox -6%, TGFb inhibitor -25%, ATXN2 expr inh 54% and S2 tox inactive.
For CN(C)CCN1C(=O)C(O)=C(C(=O)c2cc3ccccc3o2)C1c1ccc(N(C)C)cc1 (configuration not stated) the results were ALOX12 inh 6%, HepG2 tox 2%, TGFb inhibitor 29%, ATXN2 expr inh 25% and S2 tox inactive.
Screening Clc1ccccc1-c1ccc2ncnc(NCc3cccs3)c2c1 returned ALOX12 inh -21%, HepG2 tox -1%, TGFb inhibitor inconclusive, ATXN2 expr inh inconclusive and S2 tox inactive.
`CCOC(=O)c1c(NC(=O)C(NCCN(C)C)c2ccccc2)sc2c1CCCC2` (configuration not stated) gave ALOX12 inh inconclusive, HepG2 tox -105%, TGFb inhibitor inconclusive and ATXN2 expr inh 28µM*.
O=C(CN1C(=O)c2ccccc2S1(=O)=O)c1ccccc1 was read as ALOX12 inh 0%, HepG2 tox 6%, TGFb inhibitor 0%, ATXN2 expr inh 14µM* and S2 tox inactive.
`CCCCCCCCCN(CCCCCCCCC)c1ccc(/C=C/c2ccnc3ccccc23)cc1` gave HepG2 tox 12% and TGFb inhibitor 18%.
For C[N+]1=C(/C=C/Nc2ccccc2Cl)C(C)(C)c2ccccc21 the results were ALOX12 inh inconclusive, HepG2 tox -28%, TGFb inhibitor inconclusive, ATXN2 expr inh -26% and S2 tox inactive.
For c1ccc(-c2nn[nH]n2)cc1 the results were ALOX12 inh -1%, HepG2 tox 5%, TGFb inhibitor 25%, ATXN2 expr inh -7% and S2 tox inactive.
`CC(C)CC(=O)Nc1ccc2oc(-c3cccc(Cl)c3)nc2c1` gave ALOX12 inh -14%.
COc1cc(C(=O)NC(=S)Nc2ccc3ccccc3c2)cc(OC)c1OC was read as ALOX12 inh 18µM*, HepG2 tox -29%, TGFb inhibitor -18% and S2 tox inactive.
For COc1ccccc1CN1CCC(Cc2ccccc2)CC1 the results were ALOX12 inh 0.56µM*.
For O=C(OCc1cn([C@@H]2CN(CC3CCCCC3)[C@@H](c3ccc(Cl)cc3)C[C@H]2O)nn1)c1ccccc1 the results were ALOX12 inh inconclusive, HepG2 tox -9%, TGFb inhibitor -6%, ATXN2 expr inh -3% and S2 tox inactive.
Cc1cccc(-n2nnnc2S(C)(=O)=O)c1 was read as ALOX12 inh -5%, HepG2 tox 6.3µM*, TGFb inhibitor inconclusive, ATXN2 expr inh inconclusive and S2 tox 11µM*.
Screening C=CCn1c(NCc2ccc(C)cc2)nc2c1c(=O)[nH]c(=O)n2C returned ALOX12 inh -4%.
`CCCNC(=O)c1ccc2c(c1)N=C(CCC)c1ccccc1S2` gave ALOX12 inh -20%, HepG2 tox -28%, TGFb inhibitor 8.9µM*, ATXN2 expr inh -37% and S2 tox inconclusive.
Screening O=C(Nc1nc(-c2ccco2)c(-c2ccco2)s1)c1ccc(F)cc1F returned ALOX12 inh inconclusive, HepG2 tox -9%, TGFb inhibitor 2%, ATXN2 expr inh 16% and S2 tox inactive.
CC(C)c1ccc(S(=O)(=O)N2CCN(c3nc(-c4cccnc4)nc4ccccc34)CC2)cc1 was read as ALOX12 inh 2%.
Screening Cc1cc(C)c(SCC(=O)NC(C)(C)C)c(C)c1 returned ALOX12 inh 7%.
`CN1CCN(c2ccc(-c3ccc4ccccc4n3)cc2)CC1` gave ALOX12 inh 5%, HepG2 tox -34%, TGFb inhibitor 0% and ATXN2 expr inh 0.38µM*.
Cc1ccc(C(=O)OCc2nc3ccccc3o2)cc1 was read as ALOX12 inh -10%.
For C=C(C)Cn1c(N2CCN(CC(N)=O)CC2)nc2c1c(=O)[nH]c(=O)n2C the results were ALOX12 inh 0%.
Screening CCCCCNC(=O)C(c1ccc(C(F)(F)F)cc1)n1c(=O)c(-c2ccco2)nc2ccccc21 (configuration not stated) returned ALOX12 inh 45µM*.
`CC(=O)NCCNC(=O)Cc1c[nH]c2ccccc12` gave ALOX12 inh -7%.
